Assay outcomes as filed in PubChem BioAssay.
FBW7 act: activators of human E3 ligase FBW7; actives 0.13% (n = 650,000); Q969H0; normalized activity (activation), % at 26.1 µM; AlphaScreen FBW7–phospho-cyclin E peptide binding, activator screen; in the data active = normalized activity above about 1.9%;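 also: purified mutant Fbw7 with reduced substrate affinity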
MITF primary: human MITF inhibition, primary screen | O75030 | AlphaScreen MITF homodimerization, bead proximity signal | inhibition, % at 2.6 µM | actives 0.91% (n = 650,000) | AID 1259374; in the data active = inhibition above about 50%;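 also: 0% = vehicle wells with protein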
Target sequence (O75030 whole entry, looked up): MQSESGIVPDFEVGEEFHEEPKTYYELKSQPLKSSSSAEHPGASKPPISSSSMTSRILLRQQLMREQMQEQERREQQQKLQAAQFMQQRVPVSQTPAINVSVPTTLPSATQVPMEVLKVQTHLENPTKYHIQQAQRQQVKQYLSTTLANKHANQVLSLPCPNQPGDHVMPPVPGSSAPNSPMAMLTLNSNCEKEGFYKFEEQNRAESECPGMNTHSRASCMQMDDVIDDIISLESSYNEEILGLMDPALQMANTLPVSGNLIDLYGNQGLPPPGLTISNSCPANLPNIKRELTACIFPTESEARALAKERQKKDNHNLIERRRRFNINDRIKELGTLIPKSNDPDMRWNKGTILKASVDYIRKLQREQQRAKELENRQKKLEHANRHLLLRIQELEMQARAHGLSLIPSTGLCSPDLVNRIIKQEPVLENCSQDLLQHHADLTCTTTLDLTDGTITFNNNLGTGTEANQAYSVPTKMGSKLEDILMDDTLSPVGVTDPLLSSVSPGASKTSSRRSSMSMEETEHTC
GPR151 activ: activators of human GPR151; actives 1% (n = 650,000); activation, % at 11.2 µM; PathHunter beta-arrestin GPR151 cells, luminescence; in the data active = activation above about 4.9%;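 also: 0% = median of compound wells and 100% = cells with positive control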
TEAD-YAP block: TEAD-YAP interaction inhibition; HEK-TIYL cells, TEAD-Gal4/YAP UAS-luciferase luminescence; inhibition, % at 9.12 µM; actives 1.4% (n = 640,000); AID 1259422; in the data active = inhibition above about 32%;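 also: 0% = median of test compound wells and 100% = reference inhibitor wells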
GPR151 confirm: confirmation of human GPR151 activators; shares compounds with GPR151 activ; GPR151 PathHunter beta-arrestin cells, luminescence, 90 min; % of EA-reagent control over plate median; activation, % at 11.2 µM; 6,700 tested, under 10 active; AID 1508609;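 active = mean percent activation across replicates above the confirmation screen cutoff of 4.91%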
GPR119 counter: GPR119 activation, counter-screen for GPR151 activators; activation, % at 11.2 µM; GPR119 PathHunter beta-arrestin cells, luminescence, 90 min; 0 = compound-well median, 100 = enzyme-acceptor control; actives 0.3% (n = 6,700); AID 1508611; shares compounds with GPR151 activ;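 active = mean percent activation in the counterscreen above 29.09%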;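 also: counterscreen on off-target GPR119 to flag nonselective hits from the GPR151 activator screen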
An asterisk follows results filed as active; ! = not active in a repeat. This is a sample that favours compounds with a hit; in the whole collection about 3.5% have one here.

Screening CCc1ccccc1NC(=O)Cn1nc(C(=O)N2CCOCC2)cc1C returned FBW7 act 0, MITF primary 5, GPR151 activ 0 and TEAD-YAP block 8.
Screening COc1ccc(OC)c(/C=C/c2nc3ccccc3c(=O)n2-c2ccc(OC)c(Cl)c2)c1 returned FBW7 act 0, MITF primary 15, GPR151 activ -3 and TEAD-YAP block 14.
For Cc1cc(C)nc(Nn2c(SCc3cccc(Cl)c3)nc3ccccc3c2=O)n1 the results were FBW7 act 1, MITF primary 8, GPR151 activ -1 and TEAD-YAP block -11.
COc1ccc(Cc2nc(SCC(=O)Nc3cccc(C(=O)OC(C)C)c3)n[nH]2)cc1 was read as FBW7 act 0, MITF primary 9, GPR151 activ 5.8*, TEAD-YAP block -2, GPR151 confirm 0 and GPR119 counter 1.
For NC(=O)c1ccccc1NC(=O)/C=C/c1ccccc1 the results were FBW7 act 0, MITF primary 1, GPR151 activ 7.7*, TEAD-YAP block -33, GPR151 confirm -1 and GPR119 counter -12.
Screening Fc1ccc(N=c2oc3ccccc3cc2-c2nc3ccccc3[nH]2)cc1 returned FBW7 act 0, MITF primary 2, GPR151 activ -4 and TEAD-YAP block -40.
`Cc1nc2nc(CNC(=O)OC(C)(C)C)nn2c(C)c1CCC(=O)NCc1ccccc1` gave FBW7 act 1, MITF primary 16, GPR151 activ 0 and TEAD-YAP block 6.
Fc1ccccc1-c1nc(NCc2cccs2)c2ccccc2n1 was read as FBW7 act 1, MITF primary 15, GPR151 activ 0 and TEAD-YAP block -9.
For Cc1c(Cl)cccc1Nc1ccccc1C(=O)O the results were FBW7 act 0, MITF primary -1, GPR151 activ 7.5*!, TEAD-YAP block -6, GPR151 confirm 0 and GPR119 counter 6.
Cc1cc(C)cc(C(=O)OCC(=O)N2CCCC2)c1 was read as FBW7 act 0, MITF primary 3, GPR151 activ 0 and TEAD-YAP block -9.
COC(=O)c1ccc(/C=N/NS(=O)(=O)c2cc(C)ccc2C)cc1 was read as FBW7 act 0, MITF primary -9, GPR151 activ 5.9*, TEAD-YAP block 11, GPR151 confirm -1 and GPR119 counter -9.
`COc1cccc(C2Nc3ccccc3NC3=C2C(=O)CC(c2ccccc2Cl)C3)c1` (stereo unspecified) gave FBW7 act 0, MITF primary 2, GPR151 activ 0 and TEAD-YAP block 1.
`CCOc1cc(/C=C(\C#N)C(=O)NC(C)COC)cc(Br)c1OC` (stereo unspecified) gave FBW7 act 0, MITF primary -12, GPR151 activ 2 and TEAD-YAP block -5.
COP(=O)(OC)c1nc(-c2ccc(Br)cc2)oc1NCc1ccccc1 was read as FBW7 act 0, MITF primary 9, GPR151 activ -1 and TEAD-YAP block -1.
CC(C)n1cnc2c(NCCc3ccc(O)cc3)nc(-c3cccc(N)c3)nc21 was read as FBW7 act 0, MITF primary 8, GPR151 activ 0 and TEAD-YAP block 12.
Screening O=S(=O)(Nc1nccnc1-c1ccc(CO)cc1)c1ccc(Cl)cc1 returned FBW7 act 0, MITF primary -24, GPR151 activ -1 and TEAD-YAP block 3.
For COc1ccc(N2C(=O)NC(=O)/C(=C/c3cccn3-c3cccc([N+](=O)[O-])c3)C2=O)cc1 the results were FBW7 act 0, MITF primary 15, GPR151 activ 4.9*, TEAD-YAP block 0, GPR151 confirm 0 and GPR119 counter 4.
Screening CN(Cc1nc(-c2cccnc2)no1)S(=O)(=O)c1ccc2ccccc2c1 returned FBW7 act 0, MITF primary 17, GPR151 activ 5.1*, TEAD-YAP block -2, GPR151 confirm 0 and GPR119 counter -5.
Cc1ccc(NC(=O)N2CCC(C(=O)NCCC3=CCCCC3)CC2)cc1 was read as FBW7 act 0, MITF primary 23, GPR151 activ 5.0*, TEAD-YAP block -5, GPR151 confirm 0 and GPR119 counter -4.
For Cc1ccc(S(=O)(=O)NC(C)c2ccccc2)cc1C (stereo unspecified) the results were FBW7 act 0, MITF primary -6, GPR151 activ 0 and TEAD-YAP block -5.
O=C(O)c1ccccc1 was read as FBW7 act 0, MITF primary -4, GPR151 activ 0 and TEAD-YAP block -1.
For O=C1OC(c2ccc(F)cc2)=N/C1=C\c1ccc(-c2ccc(I)cc2)o1 the results were FBW7 act 0, MITF primary -1, GPR151 activ 6.0*, TEAD-YAP block -1, GPR151 confirm 0 and GPR119 counter -1.
`CCOc1ccc(Br)c(/C=C2\SC(=S)NC2=O)c1` gave FBW7 act 0, MITF primary 6, GPR151 activ 2 and TEAD-YAP block 19.
CC(=O)c1cccc(S(=O)(=O)Nc2ccc(Br)c(C(F)(F)F)c2)c1 was read as FBW7 act 0, MITF primary 2, GPR151 activ 0 and TEAD-YAP block -1.
Screening COc1ccc(NC(=O)COC(=O)CC2CCCCC2)c([N+](=O)[O-])c1 returned FBW7 act 0, MITF primary 19, GPR151 activ 4 and TEAD-YAP block -1.
`CCN(C(=O)CSc1nnc(-c2ccco2)o1)C1CCS(=O)(=O)C1` (stereo unspecified) gave FBW7 act 0, MITF primary -3, GPR151 activ 12*, TEAD-YAP block -10, GPR151 confirm 1 and GPR119 counter 4.
Screening CCOC(=O)c1sc2nc(SCC(=O)c3ccc(Cl)cc3)n(Cc3cccs3)c(=O)c2c1C returned FBW7 act 0, MITF primary -12, GPR151 activ 5.1*, TEAD-YAP block 10, GPR151 confirm 1 and GPR119 counter 8.
C/C(=N\NC(=O)c1ccc(F)cc1)c1ccccc1 was read as FBW7 act 0, MITF primary -2, GPR151 activ 5.4*, TEAD-YAP block -51, GPR151 confirm 0 and GPR119 counter 7.
For CCOc1cccc2cc(-c3csc(Nc4ccccc4C(F)(F)F)n3)c(=O)oc12 the results were FBW7 act 0, MITF primary 10, GPR151 activ 8.1*, TEAD-YAP block -5, GPR151 confirm 0 and GPR119 counter 4.
`CC(=O)c1ccc(OCc2cc(C(=O)NC(C)CCn3cccn3)no2)cc1` (stereo unspecified) gave FBW7 act 0, MITF primary 9, GPR151 activ 6.3*, TEAD-YAP block -49, GPR151 confirm 1 and GPR119 counter -3.
